# Measurements reported in the supplement of paper PMC10127200.
# Counter-ions that a name gives are not always drawn.
# How the values were obtained:
# Test in all cases: Euclidean distance of Cell Painting phenotypic profile (signed KS, 77 features) to DMSO centroid (dimensionless distance); 5 or 10 uM (library dependent); higher = stronger phenotypic change vs DMSO (phenoactivity)
# Settings in all cases: 48 h
# [1] = tested on: 786-O
# Method in brief: (§1)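 Harmony extracted 77 features from 20X confocal images (9 fields/well) of stained cells, scoring each as a signed Kolmogorov-Smirnov statistic against same-plate vehicle wells. The cells, five cancer lines and a healthy fibroblast line, had received library compounds for 48 h at 10 or 5 uM depending on library, with 0.1% DMSO final. Phenoactivity is the Euclidean distance from each plate-position-corrected, correlation-weighted, top-dose replicate-averaged profile to the median vehicle profile.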
# [2] = tested on: A549
# Method in brief: as §1
# [3] = tested on: DU145
# Method in brief: as §1
# [4] = tested on: FB
# Method in brief: as §1
# [5] = tested on: HEPG2
# Method in brief: as §1
# [6] = tested on: OVCAR4
# Method in brief: as §1
SMILES,Euclidean distance [1],Euclidean distance [2],Euclidean distance [3],Euclidean distance [4],Euclidean distance [5],Euclidean distance [6]
Cc1ccc(S(=O)(=O)OCC(=O)Nc2ccc(C(=O)O)c(O)c2)cc1,1.33,1.22,1.04,0.948,0.793,1.47
NC(=O)c1cccnc1 [Nicotinamide (Vitamin B3)],0.857,0.597,2.86,0.938,0.669,1.28
C[C@@H](O)[C@H]1C(=O)N2C(C(=O)O)=C(S[C@@H]3CN[C@H](CNS(N)(=O)=O)C3)[C@H](C)[C@H]12 [Doripenem],0.636,0.801,0.812,1.15,0.434,1.45
NS(=O)(=O)c1cc(C2(O)NC(=O)c3ccccc32)ccc1Cl (configuration not stated) [Chlorthalidone],0.738,0.425,1.18,1.4,0.481,0.876
C[C@]12CCC(=O)C=C1C=C[C@@H]1[C@@H]2CC[C@@]2(C)[C@H]1CC[C@@]21CCC(=O)O1 [Canrenone],1.64,0.961,1.1,1.33,1.24,1.05
C[C@H]1NCc2cc(-c3ccc4c(=O)c(C(=O)O)cn(C5CC5)c4c3OC(F)F)ccc21 [Garenoxacin],0.629,0.876,0.678,1.54,0.463,1.08
CCc1nc2c(C)cc(N3CCN(CC(=O)N4CC(O)C4)CC3)cn2c1N(C)c1nc(-c2ccc(F)cc2)c(C#N)s1 [Ziritaxestat (GLPG1690)],1.57,1.31,0.685,2.02,1.42,1.68
CO[C@H]1C[C@@H]2CC[C@@H](C)[C@@](O)(O2)C(=O)C(=O)N2CCCC[C@H]2C(=O)O[C@H]([C@H](C)C[C@@H]2CC[C@H](n3cnnn3)[C@H](OC)C2)CC(=O)[C@H](C)/C=C(\C)[C@@H](O)[C@@H](OC)C(=O)[C@H](C)C[C@H](C)/C=C/C=C/C=C/1C [Zotarolimus(ABT-578)],2.27,1.83,1.38,2.7,1.45,2.09
CCC[C@@H]1C[C@@H](C(=O)N[C@@H]([C@H]2O[C@H](SC)[C@H](O)[C@@H](O)[C@H]2O)[C@H](C)Cl)N(C)C1 [Clindamycin],0.793,0.77,0.629,1.14,0.601,0.602
C[C@@H](O)[C@H]1C(=O)N2C(C(=O)[O-])=C(SC3Cn4cnc[n+]4C3)[C@H](C)[C@H]12 (some centres not stated) [Biapenem],1.35,0.934,1.14,1.22,1.02,0.838
N#Cc1ccc(C(c2ccc(C#N)cc2)n2cncn2)cc1 [Letrozole],3.04,1.88,1.67,3.14,1.48,2.31
CC1(C)S[C@@H]2[C@H](NC(=O)[C@H](N)c3ccc(O)cc3)C(=O)N2[C@H]1C(=O)O [Amoxicillin trihydrate],0.875,1,0.666,0.987,0.529,1.31
CC1=C(C(=O)OCCN(Cc2ccccc2)c2ccccc2)C(c2cccc([N+](=O)[O-])c2)C(P2(=O)OCC(C)(C)CO2)=C(C)N1 (configuration not stated) [Efonidipine],1.73,1.93,1.02,0.739,0.968,0.999
COc1cccc2c1C(=O)c1c(O)c3c(c(O)c1C2=O)C[C@@](O)(C(C)=O)C[C@@H]3O[C@H]1C[C@H](N)[C@H](O)[C@H](C)O1 [Daunorubicin HCl],5.05,5.5,5.6,4.91,4.88,5.41
COc1ccc(-c2cc(=O)c3c(O)cc(O[C@@H]4O[C@H](CO[C@@H]5O[C@@H](C)[C@H](O)[C@@H](O)[C@H]5O)[C@@H](O)[C@H](O)[C@H]4O)cc3o2)cc1O [Diosmin],0.665,0.621,1.01,0.778,0.671,0.702
CNC[C@H](O)[C@@H](O)[C@H](O)[C@H](O)CO [Meglumine],1.78,1.75,2.13,1.59,0.652,1.67
COc1cc(F)c(C(C)C)cc1-c1ccc(C(F)(F)F)cc1CN1C(=O)O[C@H](c2cc(C(F)(F)F)cc(C(F)(F)F)c2)[C@@H]1C [Anacetrapib (MK-0859)],0.703,0.903,1.12,0.869,1.84,0.709
O=C(O)CCCC[C@@H]1CCSS1 (racemic) [Thioctic acid],1.09,0.518,1.41,0.755,0.413,0.684
CC[C@H]1OC(=O)[C@H](C)[C@@H](O[C@H]2C[C@@](C)(OC)[C@@H](O)[C@H](C)O2)[C@H](C)[C@@H](O[C@@H]2O[C@H](C)C[C@H](N(C)C)[C@H]2O)[C@](C)(O)C[C@@H](C)C(=O)[C@H](C)[C@H]2OC(=O)O[C@@]21C [Erythromycin Cyclocarbonate],1.11,1.33,0.736,0.984,1.01,0.912
CCC(C)(C)c1ccc(CC(C)CN2C[C@@H](C)O[C@@H](C)C2)cc1 (some centres not stated) [Amorolfine HCl],0.719,0.701,0.552,1.61,0.635,0.693
COC(=O)C1=CO[C@@H](O)[C@@H]2C(CO)=CC[C@H]12 [Genipin],1.19,1.13,0.882,1.15,0.828,1.35
CC#C[C@]1(O)CC[C@H]2[C@@H]3CCC4=CC(=O)CCC4=C3[C@@H](c3ccc(N(C)C)cc3)C[C@@]21C [Mifepristone],1.22,1.62,1.48,1.13,1.01,1.14
O=c1cc(-c2ccccc2)oc2cc(O)cc(O)c12 [Chrysin],1.58,1.09,1.1,1,1.37,1.37
CC(C)C[C@H](NC(=O)[C@H](Cc1ccccc1)NC(=O)c1cnccn1)B(O)O [Bortezomib],5.28,3.87,6.56,6.53,4.55,5.51
C[C@@H](Oc1ccc2[nH]nc(/C=C/c3cnn(CCO)c3)c2c1)c1c(Cl)cncc1Cl,3.17,3.59,3.07,3.2,3.02,3.82
O=C(NCc1ccc(Oc2ccccc2)cc1)c1nc(-c2cc(Br)c(O)c(Br)c2)no1,0.904,1.1,0.858,0.788,1.55,1.21
CC(C(=O)O)c1ccc(CC2CCCC2=O)cc1 (configuration not stated) [Loxoprofen],1.12,0.954,0.808,1.12,0.384,0.794
